Experimental data taken from ChEMBL document CHEMBL4513216, “Probing the Open Global Health Chemical Diversity Library for Multistage-Active Starting Points for Next-Generation Antimalarials” (ACS Infect Dis, 2020).
Screen size: about 68,000 compounds; about 2,700 (4%) showed an effect of 50% or more. The sample as a whole holds a higher share of strong results than the screen did.

tested on: Plasmodium berghei; assay: Screen against P. berghei liver stage (PbLuc), transformed with Luciferase, at 2uM; format: functional, HepG2; conditions: tested at 2 uM

| SMILES | INHIBITION |
| --- | --- |
| NS(=O)(=O)c1ccc(F)c(C(=O)NCCSc2ccccn2)c1 | 32.97% |
| COc1ccc(C)cc1CN(C)CCCNS(C)(=O)=O | -81.99% |
| CC(C)(C)c1nc(CN2CCCC2Cn2cncn2)no1 (stereo not given) | 45.83% |
| CN1CC(=O)N(c2ccsc2)CC12CCN(C(=O)c1ccc[nH]1)C2 (stereo not given) | 53.98% |
| COc1cccc(OCC2CCCN(C(=O)c3cnn(C)c3)C2)c1 (stereo not given) | 29.13% |
| O=S(=O)(CCc1ccccc1)Nc1cc(Cl)ccn1 | 0.51% |
| CNC(=O)C1CN(c2ccnc(C)n2)CCN1Cc1ccccc1 (stereo not given) | -10.89% |
| CN(C)c1nccc(-c2c[nH][nH]c2=O)n1 | 3.97% |
| CCS(=O)(=O)N1CCc2ccc(NC(=O)Nc3ccccc3C)cc21 | -7.56% |
| COc1ccc(CN(C)C(=O)Cc2c(C)nn(C)c2C)cc1F | 51.31% |
| COc1cc(C(C)=O)ccc1OC12CCCN(CC1)C2 (stereo not given) | -18.6% |
| NS(=O)(=O)N1CCc2ccc(NC(=O)Cc3ccc(F)cc3)cc21 | 1.22% |
| Cn1c(=O)oc2cc(Nc3ncc(C#N)cc3Cl)ccc21 | 53.13% |
| CS(=O)(=O)CCCC(=O)Nc1cc(-c2cccc(F)c2F)n[nH]1 | -5.98% |
| CC(Cn1cccn1)NCCCc1nc(-c2cccs2)no1 (stereo not given) | 21.39% |
| CCc1cnc(CN(C)C2CCN(CCS(C)(=O)=O)C2)o1 (stereo not given) | -29.5% |
| CC(SCCC(=O)NC(N)=O)c1cccc(F)c1 (stereo not given) | 4.07% |
| Cc1cc(CN2CCCC2c2c(C)nn(C)c2Cl)on1 (stereo not given) | -50.23% |
| CCN(CC)c1ncc(Cl)c(C(=O)NC2CC2)n1 | 26.8% |
| CCCc1cc(=O)[nH]c(-n2nc(C3CC3)cc2N)n1 | -67.99% |
| CCc1[nH]ncc1C(=O)N1CCN(c2nccc(OC)n2)CC1 | -85.11% |
| CC(C)Cc1noc(CN(C)C[C@]2(O)CCCN3CCCC[C@@H]32)n1 | 58.09% |
| O=C(NCCCn1nc2ccccn2c1=O)NC1CCC(O)CC1 (stereo not given) | 8.3% |
| Cc1nccc([C@H]2C[C@@H]3CCN(S(=O)(=O)N(C)C)C[C@H]3O2)n1 | 21.33% |
| COCc1ccccc1NC(=O)c1ccoc1 | -38.36% |
| Cc1nc(CN(C)C2CCN(CCn3cc(C#N)cn3)C2)no1 (stereo not given) | -27.5% |
| COc1cccc(COCC(=O)N2CCCC(c3ccn[nH]3)C2)c1 (stereo not given) | 14.97% |

| SMILES | INHIBITION |
| --- | --- |
| O=C(NCCn1cccc1)C1CCN(C2CCCCC2)CC1 | 10.72% |
| CC(C(=O)N1CCn2cncc2C1)N1CCCC1 (stereo not given) | 17.2% |
| COc1cc(C(=O)NC(C)C)nc2c(C)cc(F)cc12 | 35.91% |
| CCCc1nnc(NCc2ccc(OC)c(C#N)c2)o1 | 48.21% |
| Cc1ccc(CC(=O)N2CCCC(c3ccn[nH]3)C2)cn1 (stereo not given) | -5.3% |
| O=C(NCC1CC1)C1CN(C(=O)c2ccnnc2)CC12CCOCC2 (stereo not given) | 59.59% |
| Nc1cc(CCC2CN(Cc3ccc4cc[nH]c4c3)CCO2)ccn1 (stereo not given) | 52.69% |
| O=C1CC2(CCN(Cc3ccncc3)C2)CN1c1cccc(F)c1 (stereo not given) | 54.62% |
| O=S(=O)(CC1CCCO1)Nc1cc(Cl)ccc1-n1cccn1 (stereo not given) | -69.64% |
| CCC(=O)Nc1cccc(OCC(=O)N(C)Cc2ccon2)c1 | 19.91% |
| O=C(Nc1ccc(N2CCCC2)nc1)N1CCc2sccc2C1 | -19.54% |
| CN1CCN(c2ncc3c(=O)n(Cc4ccco4)ccc3n2)CC1 | 59.01% |
| Cc1ccnc(NC(=O)c2[nH]nc(C(C)C)c2Br)c1 | 49.43% |
| COCCNc1nc2c(c(N3CCn4nc(C)cc4C3)n1)CCNCC2 | 51.19% |
| CCN1CCN(C)C(=O)C12CCN(Cc1cccc(C)c1)CC2 | 60.6% |
| OC(CNCCn1cccn1)c1ccc(C(F)(F)F)cc1 (stereo not given) | -33.92% |
| CC1CCCN(CCNC(=O)c2scnc2Cl)C1 (stereo not given) | 78.42% |
| COc1cc(N2C[C@H]3CC[C@@H](C2)N(CC2CCC2)C3=O)ncn1 | 8.26% |
| Cc1cc(C)c2cc(C(=O)N3CCNC(=O)C3)[nH]c2c1 | 19.48% |
| CCN(Cc1cccs1)C(=O)c1ccc(=O)n(C)c1 | 50.59% |
| CC(C)C(C(=O)N1CCCN(c2nccs2)CC1)n1cncn1 (stereo not given) | 15.47% |
| Cc1ccc(-c2cc(C)nc(C3CCCN3S(C)(=O)=O)n2)cc1 (stereo not given) | 16.87% |
| Cc1ccc(CN2CC3(CCN(S(=O)(=O)c4ccccc4)C3)C2)o1 | 31.5% |
| CCCNC(=O)N1CCc2ccc(S(=O)(=O)N3CCN(C)CC3)cc2C1 | 30.62% |
| CCNC(=O)NC1CCCN(c2ccc(C)cc2)C1=O (stereo not given) | 10.63% |
| Cc1ccc(C(N)c2cccc(S(C)(=O)=O)c2)cc1 (stereo not given) | 54.92% |
| c1ccc(CCN2CCCC(c3ccnc4nccn34)C2)cc1 (stereo not given) | 32.74% |

| SMILES | INHIBITION |
| --- | --- |
| Cc1cccc(NC(=O)[C@@H]2CCCN2CC(=O)Nc2ccccc2)n1 | -32.35% |
| CN(Cc1cccc(F)c1)C(=O)CN1CCCC(Cn2cncn2)C1 (stereo not given) | 53.1% |
| Cc1ccc(CN2CCOCC2)cc1NC(=O)c1ccsc1 | 34.25% |
| CC(C)N1CCC(CC(=O)N(C)C(C)c2cncs2)CC1 (stereo not given) | 17.73% |
| Cc1ccc(OCC2CCCN(C(=O)Cn3ccccc3=O)C2)cc1 (stereo not given) | 45.14% |
| O=C1CCSCC(C(=O)N2CCCC2)N1 (stereo not given) | 19.35% |
| CC(C)c1ccc2c(c1)CCCN2C(=O)CN(C)S(C)(=O)=O | -20.21% |
| CC(=O)NCCC1CCCCN1S(=O)(=O)c1cccc(C#N)c1 (stereo not given) | -7.53% |
| CN1CCN(CCCNC(=O)CCc2nc3cc(Br)cnc3[nH]2)CC1 | 12.87% |
| Cc1cc(C)n(CC2CCCN2C(=O)c2c(C)noc2C)n1 (stereo not given) | -27.28% |
| Cc1cc(C(=O)NC(C)Cc2cccc(Cl)c2)n(C)n1 (stereo not given) | -16.65% |
| Cn1cc(C(=O)N2CC[C@@H]3[C@@H]2CCN3Cc2ccncc2)cn1 | 70.31% |
| CCc1[nH]ncc1C(=O)N1CCCC(n2nc(C)nc2C)C1 (stereo not given) | 54.85% |
| O=C(O)c1ccc2ccc(N3CCN(CC4CC4)CC3)n2c1 | 57.95% |
| CCn1cncc1CNc1ccc(-c2nc(CC(C)C)no2)cn1 | -15.11% |
| CC(C)(C)c1nc(CN2CCOC(Cn3cncn3)C2)cs1 (stereo not given) | -5.09% |
| O=C(CN1CCc2cncnc2C1)N1CCc2sccc2C1 | -27.59% |
| COC1CCN(C(=O)CCc2c(C)nc3ccnn3c2C)CC1 | -3.38% |
| O=C1NCCN1C1CCN(Cc2coc(-c3ccc(F)cc3)n2)CC1 | 17.31% |
| Cn1cc(-c2ncc3c(c2C(=O)O)CCN(Cc2ccco2)C3)cn1 | 2.26% |
| CCC(C)C(=O)NCc1cccc(OCCN(C)C2CCOCC2)c1 (stereo not given) | -13.37% |
| CNC(=O)COC1COC2(CCN(c3ccc(C)nn3)CC2)C1 (stereo not given) | -37.31% |
| O=C(c1cccs1)N1CCCn2c(nc(CN3CCCC3)cc2=O)C1 | 13.38% |
| Cn1c(C2CCCN2C(=O)CN2CSCC2=O)nc2ccccc21 (stereo not given) | -73.81% |
| O=C(N1CCCC1)N1C[C@H]2CCC[C@@]2(COCc2ccccn2)C1 | 5.44% |
| CS(=O)(=O)c1ccccc1N[C@@H]1c2ccccc2C[C@@H]1O | 54.29% |
| C=C(C)COCCNC(=O)C1CCCN1C(C)=O (stereo not given) | 45.75% |

| SMILES | INHIBITION |
| --- | --- |
| COc1cccc(CN2CCCC2c2ccc[nH]2)c1 (stereo not given) | 68.02% |
| CC1CN(Cc2noc(C3CC3)n2)CCN1Cc1noc(C2CC2)n1 (stereo not given) | 33.82% |
| CCn1cnnc1CNC(=O)N1CCOCC1 | 27.31% |
| Cc1noc(C)c1CN(C)C(=O)c1ccc(C(N)=O)nc1 | 17.31% |
| CCc1nnc(CNC(=O)CCC2CCCCN2C)s1 (stereo not given) | -22.64% |
| CC(NC1CCN(CCS(C)(=O)=O)CC1)c1ccc(Cl)cc1 (stereo not given) | -26.72% |
| CNC(=O)[C@@H](c1ccccc1OC)N1CCC[C@H]1C(=O)N1CC[C@@H](O)C1 | 50.91% |
| O=C1CN(C(=O)c2cc3ccc(Br)cc3[nH]2)CCN1 | 57% |
| Cn1nc(CC(C)(C)C)cc1NC(=O)c1ccc2[nH]nnc2c1 | 16.95% |
| Cn1cccc1C(=O)N1CCO[C@H]2[C@H](OCc3cccnc3)CC[C@@H]21 | 0.32% |
| CN1[C@@H](C(=O)NCC2CC2)C[C@H]2CN(Cc3cccc(C#N)c3)C[C@H]21 | 36.99% |
| CC(c1nnc(-c2cccs2)o1)N1CCc2cncnc2C1 (stereo not given) | -9.5% |
| CCOc1ccc(CN2CCCC(c3cc4ncccc4[nH]3)C2)cc1 (stereo not given) | -12.12% |
| Cc1noc(C)c1CCC(=O)N1CCCCC1CNS(C)(=O)=O (stereo not given) | -3.46% |
| COc1ncc(C(F)(F)F)c(C(=O)O)c1Cl | 30.38% |
| COc1cccc(CC(=O)N2CCc3ncnc(NC(C)C)c3CC2)c1 | 2.71% |
| CC(c1ccc(S(N)(=O)=O)cc1)N(C)C(=O)c1ccccc1I (stereo not given) | -28.49% |
| CCOc1cccc2c1OCC(=O)N(c1ccc(N(C)C)cc1)C2 | 43.74% |
| Cc1nccn1-c1ccc(C(C)Nc2cnn(C)c(=O)c2Cl)cc1 (stereo not given) | 39.58% |
| COc1ccc(C(=O)C2CCCN(c3nccc(N)n3)C2)c(C)c1 (stereo not given) | 22.5% |
| Cc1ccc(CN2CCC(n3cc(CN4CCC(O)CC4)nn3)CC2)s1 | 35.7% |
| Cc1ccc(S(=O)(=O)N2CCC(Oc3ccccn3)CC2)c(C)c1 | 56.24% |
| O=C(CCC(F)(F)F)N1CCCC2(CCC(=O)N(CC3CC3)C2)C1 (stereo not given) | -6.04% |
| CC(=O)N1CCN(c2cc(-n3cccc3)ncn2)CC1 | 35.36% |
